A selection: hits, their analogues and other compounds. The true share with any hit is near 2.6%.
14-3-3 Bad PPI: disrupts binding of bovine 14-3-3 zeta to phospho-Bad peptide. TR-FRET 14-3-3zeta/Dy647-pBad peptide displacement, 1 h. 220,000 compounds, 0.71% hits. inhibition, % at 21.7 µM;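 active = inhibition above about 70%, limit read from the data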
Target sequence (P63103 whole entry, looked up): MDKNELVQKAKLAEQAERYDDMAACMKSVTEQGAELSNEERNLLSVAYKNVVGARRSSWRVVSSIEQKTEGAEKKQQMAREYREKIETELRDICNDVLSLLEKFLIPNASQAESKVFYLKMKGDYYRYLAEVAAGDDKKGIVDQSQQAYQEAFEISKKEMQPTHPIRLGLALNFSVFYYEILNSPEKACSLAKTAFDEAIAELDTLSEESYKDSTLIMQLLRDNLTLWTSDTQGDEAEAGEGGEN
Mcl1-Noxa inh: Mcl-1/Noxa interaction inhibition. Q07820. TR-FRET Mcl-1/Noxa peptide binding, 2 h. inhibition, % at 21.7 µM. 220,000 compounds, 1.5% hits. AID 1022;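 active = compounds that cut the protein-peptide binding signal by more than 50% relative to plate controls in a single-dose test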;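 note: His-tagged Mcl-1 with rhodamine Noxa BH3 peptide and terbium anti-His antibody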
Target sequence (Q07820 whole entry, looked up): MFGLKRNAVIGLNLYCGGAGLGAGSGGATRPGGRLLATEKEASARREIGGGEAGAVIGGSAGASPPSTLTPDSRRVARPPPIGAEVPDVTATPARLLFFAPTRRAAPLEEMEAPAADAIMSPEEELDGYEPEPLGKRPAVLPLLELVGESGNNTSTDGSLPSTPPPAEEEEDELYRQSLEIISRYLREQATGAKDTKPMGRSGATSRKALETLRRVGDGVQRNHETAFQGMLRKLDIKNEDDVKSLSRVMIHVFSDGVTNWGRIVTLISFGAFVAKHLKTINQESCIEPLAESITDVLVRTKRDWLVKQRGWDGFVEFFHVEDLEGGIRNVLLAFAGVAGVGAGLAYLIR
Mcl1-Bid inh: disrupts binding of human Mcl-1 to Bid peptide; Q07820; TR-FRET Mcl-1/Bid-Dy647 peptide binding, 1536-well; inhibition, % at 21.7 µM; 220,000 compounds, 0.97% hits; AID 1021;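 active = compounds that cut the binding signal by more than half at the single screening dose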;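 note: His-tagged Mcl-1 with europium anti-His antibody binding Bid BH3 peptide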
MCL1-BIM inh: inhibitors of human MCL1 binding to BIM-BH3 peptide; GST-MCL1 / FITC-Bim-BH3 fluorescence polarization; 320,000 compounds, 0.68% hits; inhibition, % at 10.9 µM; Q07820;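 active = inhibition above the mean inhibition of all tested compounds plus 3 SD, set per campaign, cut at about 40% in these data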;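 note: higher means more loss of mP so more displacement of Bim peptide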
Mcl-1 Bim block: inhibitors of Bim-Mcl-1 interaction, human. Q07820. inhibition, % at 10 µM. 190,000 compounds, 0.1% hits. Bead-based flow cytometry, Bim peptide-Mcl-1 binding; in the data active = inhibition above about 40%
eIF4E-4G inh: blocks eIF4E binding to eIF4G; P63073+Q04637; TR-FRET eIF4E-eIF4GI(517-606) binding, 2 h; inhibition, % at 21.7 µM; 220,000 compounds, 0.37% hits;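 active = inhibition above about 30%, limit read from the data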
Hits are given with their value; n = inactive; x = no result given; [ ] = another dose, or the depositor's remark.

SMILES | 14-3-3 Bad PPI | Mcl1-Noxa inh | Mcl1-Bid inh | MCL1-BIM inh | Mcl-1 Bim block | eIF4E-4G inh
COc1ccc(NC(=O)c2cccc(S(=O)(=O)N3CCCCCC3)c2)cc1 | x | x | x | n | x | x
O=C(O)c1ccc(N2C(=O)/C(=C/c3ccc(-c4ccc([N+](=O)[O-])cc4)o3)C=C2c2ccccc2)cc1 | 93.7 | 107.9 | 99.4 | n | n | 76.4
COCCCNC(=S)Nc1ccc(CC(=O)O)cc1 | n | n | n | n | n | n
Cc1ccc2[nH]c(O)c(N=NC(=O)c3ccc(NS(=O)(=O)c4cccs4)cc3)c2c1 | n | 71 | n | n | x | n
COc1ccc(C(=O)C[n+]2ccc(-c3nnc4n3CCCCC4)cc2)cc1 | n | 75.6 | n | n | x | n
CCCCn1c(SCC(=O)Nc2cc(C(F)(F)F)cc(C(F)(F)F)c2)nnc1C(CC)N(C)C (configuration not stated) | n | n | n | n | n | n
Cc1ccc(S(=O)(=O)/N=C(\CN2CCOCC2)N2CCCC2)cc1 | n | n | n | n | n | n
CC(=O)Nc1c2c3c(cccc3n(C)c1=O)C(=O)c1ccccc1-2 | n | n | n | 50 | n | n
Cc1c(Cl)cccc1NC(=O)CCC(=O)NNC(=O)c1ccccc1Cl | n | n | n | n | n | 65
O=S(=O)(c1ccccc1)N1CCN(Cc2ccccc2)CC1 | x | x | x | n | x | x
O=C(Nc1ccc(O)cc1)C1CC=CCC1 (configuration not stated) | x | 56 | n | n | n | x
O=C(CN1C(=O)NC2(CCc3ccccc3C2)C1=O)Nc1ccc(F)cc1 (configuration not stated) | n | n | 87.8 | n | n | n
CCOC(=O)Cc1csc(NC(=O)CSc2nnnn2-c2ccc(C)c(C)c2)n1 | n | n | 80 | n | n | n
C=CCc1ccccc1OCCCCN1CCCC1 | 79 | n | n | n | n | n
C/C(=N\NC(=O)c1ccccc1F)c1ccc2c(c1)Nc1ccccc1S2 | n | 62.3 | n | n | n | n
COc1ccccc1NC(=O)CSc1nccc(-c2ccco2)n1 | x | x | x | n | x | x
O=C(/C=C/c1ccc(Br)cc1)NC(=S)Nc1ccc(S(=O)(=O)Nc2nccs2)cc1 | n | 52.3 | 58.5 | n | n | n
Cc1ccc(N(C(=O)C(F)(F)F)C(C(=O)NC2CCCCC2)c2cccs2)cc1C (configuration not stated) | n | n | 66 | n | n | n
Cc1cc(C)n(Cc2ccccc2F)c(=O)c1C#N | n | n | n | n | n | n
Cc1ccc2nc(/C(C#N)=C\c3ccc(N4CCCCC4)c([N+](=O)[O-])c3)[nH]c2c1 | 87[fluorescence artefact?] | 58 | n | n | n | n
CC(C)Cn1nc(NC(=O)C(C)(C)C)c2cc3ccccc3nc21 | n | n | n | n | n | n
C=C(C)C(=O)N1CC2(CC(c3cccc(NC(=O)/C=C\C=C/C)c3)=NO2)C[C@H]1C(N)=O (some centres not stated) | n | n | n | n | x | n
N#Cc1ccccc1Sc1ccccc1C(=O)Nc1ccccc1 | n | n | n | n | n | n
Cc1cc(/C=C2\SC(=Nc3ccccc3)NC2=O)c(C)n1-c1ccc(S(N)(=O)=O)cc1 | n | n | n | n | n | n
CCOc1ccc(C(=O)NC(=S)Nc2cccnc2)cc1[N+](=O)[O-] | n | n | n | n | n | n
SMILES | 14-3-3 Bad PPI | Mcl1-Noxa inh | Mcl1-Bid inh | MCL1-BIM inh | Mcl-1 Bim block | eIF4E-4G inh
COc1cc(C)ccc1OCc1cc(C(=O)N2CCC(c3ccc(F)cc3)C2)no1 (configuration not stated) | x | x | x | n | x | x
CC(NC(=O)c1ccc(C23CC4CC(CC(C4)C2)C3)cc1)C(=O)O (configuration not stated) | n | n | n | n | n | n
COc1cc(/C=C/C(=O)OCC(=O)N2c3ccccc3NC(=O)C2(C)C)cc(OC)c1OC | x | x | x | n | x | x
CN(C(=O)c1cccc(S(=O)(=O)N2CCCC2)c1)C1CCCCC1 | x | x | x | n | x | x
C[C@@H](C(=O)NCCc1c[nH]c2ccccc12)[C@@H]1C[C@@]1(C)[C@@H](NC(=O)OCc1ccccc1)c1ccccc1 | n | n | n | n | 86 | n
O=C(Nc1ccc(N2CCOCC2)cc1)Nc1ccc2nsnc2c1 | n | 61.3 | n | n | n | n
COc1cccc(C(=O)N2CCN(C3CCC(c4ccccc4)CC3)CC2)c1 (configuration not stated) | 75 | n | n | x | n | n
N#Cc1c(NC(=O)c2ccc([N+](=O)[O-])o2)sc2c1CCC2 | x | x | x | n | x | x
O=C(Nc1ccc(N2CCOCC2)cc1)c1cnsn1 | n | n | n | x | n | n
CCCC(c1nnnn1Cc1ccco1)N1CCC(C(N)=O)CC1 (configuration not stated) | 71.2 | n | n | n | n | n
CCOc1cc(CN2CCN(c3cccc(C(F)(F)F)c3)CC2)ccc1OC | 70 | n | n | n | n | n
Cc1cccc(-n2c(O)c(C=Nc3ccccc3O)c3ccccc3c2=O)n1 | n | n | n | n | x | n
CCc1nnc(SCC(=O)N2CCc3ccccc32)n1CC | x | x | x | n | x | x
CCOC(=O)c1nnc(-c2ccc(C)cc2)nc1Sc1ccc(Cl)cc1 | n | n | 54.9 | n | n | n
O=C(Cn1ccc(NC(=O)OCc2ccccc2)nc1=O)NCCCn1ccnc1 | x | x | x | n | x | x
COc1ccc(Cc2c(O)nc(SC)n(C(C)=O)c2=O)cc1 | n | n | n | n | 67.0 | n
Cc1ccc(NC2=CC(=O)C(=O)c3ccccc32)c(C)c1 | x | x | x | n | x | x
COc1cc(CN2CCC(C(=O)N3CCN(c4ccccc4F)CC3)CC2)cc(OC)c1OC | n | n | n | n | n | n
C=C[C@@H]1c2cc(C)ccc2N(S(=O)(=O)c2ccc(C)cc2)[C@H](c2ccccc2C(F)(F)F)C1(C#N)C#N | x | x | x | n | x | x
CCCN(C(=O)CSCc1ccccc1C)c1c(N)n(Cc2ccccc2)c(=O)[nH]c1=O | x | x | x | n | x | x
O=C1CC(Nc2ccc(N3CCOCC3)cc2)C(=O)N1c1cccc(C(F)(F)F)c1 (configuration not stated) | n | n | 53 | n | n | n
COc1ccc(CC(=O)Nc2ccc(F)c(F)c2F)cc1S(=O)(=O)N1CCOCC1 | x | x | x | n | x | x
CSCc1ccc(C(=O)NCC(c2cccs2)N2CCOCC2)cc1 (configuration not stated) | x | x | x | n | x | x
COc1ccc(/C=C/C(=O)OCc2cc(=O)n3c(n2)sc2ccccc23)cc1 | n | n | n | n | n | n
CCOc1ccc(S(=O)(=O)N(C)CC(=O)N2CCN(CC)CC2)cc1 | x | x | x | n | x | x
Oc1ccc(/C=N/Nc2nn3cnnc3c3ccccc23)cc1 | n | 51 | n | n | x | 98
O=C(CN1CCN(c2ccc(O)cc2)CC1)Nc1ccc(SC(F)F)cc1 | n | 70.1 | n | n | n | n

Screens deposited in PubChem by several laboratories.
